Results taken from PubChem BioAssay (Tox21).
Results filed as inconclusive are left out. Active and inactive are the calls of the source. Unless noted, calls come from the whole dose curve.

Tests used:
[1] = biological target: Peroxisome proliferator-activated receptor delta (Homo sapiens) (UniProt Q03181); experiment: qHTS assay to identify small molecule agonists of the peroxisome proliferator-activated receptor delta (PPARd) signaling pathway (AID 743212)
Summary of the method: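 HEK293H UAS-bla reporter cells, human PPARd system; compounds delivered in DMSO after 5 h plating, then at 37 C. Beta-lactamase FRET read, 2 h RT substrate step.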

[2] = qHTS assay to identify small molecule antagonists of the peroxisome proliferator-activated receptor delta (PPARd) signaling pathway - cell viability counter screen (AID 743213; active = well fitted curve in the direction sought with a large enough effect in the repeat runs; an effect the other way counts as inactive or inconclusive; note: nearly all actives have a fitted effect of over 50% in size)
Summary of the method: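 Agonist-stimulated (L165041, 300 nM final) HEK293H PPARd UAS-bla cells are exposed to compounds for 17 h at 37 C, and ATP-based luminescence (CellTiter-Glo) from the same wells reports cytotoxicity.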

[3] = biological target: Peroxisome proliferator-activated receptor delta (Homo sapiens) (UniProt Q03181); experiment: qHTS assay to identify small molecule antagonists of the peroxisome proliferator-activated receptor delta (PPARd) signaling pathway (AID 743215; active = well fitted inhibition curve with a large enough effect in the signal ratio in the repeat runs, not every such curve was filed as active; the % refers to the signal ratio; note: series mostly up to about 62 µM)
Summary of the method: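 PPARd UAS-bla HEK293H cells were pre-incubated 5 h at 37 C, then given test compounds in DMSO plus agonist L165041 (300 nM final). After 17 h at 37 C, beta-lactamase FRET substrate was added; fluorescence read after 2 h at room temperature.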

[4] = qHTS assay to identify small molecule agonists of the farnesoid-X-receptor (FXR) signaling pathway - cell viability counter screen (AID 743218; active = well fitted curve in the direction sought with a large enough effect in the repeat runs; an effect the other way counts as inactive or inconclusive; note: nearly all actives have a fitted effect of over 45% in size)
Summary of the method: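 FXR-UAS-bla HEK 293T cells, plated 5 h at 37 C, were exposed to compounds for 16 h at 37 C. CellTiter-Glo was then added to the same wells as the bla readout; luminescence read after 30 min at room temperature.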

[5] = qHTS assay to identify small molecule antagonists of the farnesoid-X-receptor (FXR) signaling pathway - cell viability counter screen (AID 743221; active = well fitted cell-killing curve with a large enough effect in the repeat runs, not every such curve was filed as active; note: nearly all actives have a fitted effect of over 50% in size)
Summary of the method: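 Luminescence from CellTiter-Glo measures cytotoxicity in GeneBLAzer FXR-UAS-bla HEK 293T cells. Cells were exposed to compounds with 50 uM chenodeoxycholic acid (final) for 16 h at 37 C, in wells also used for the reporter readout.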

[6] = biological target: Vitamin D3 receptor (Homo sapiens) (UniProt P11473); experiment: qHTS assay to identify small molecule agonists of the vitamin D receptor (VDR) signaling pathway (AID 743222)
Summary of the method: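 VDR-bla cells were plated 4 h at 37C/5% CO2, then exposed to compounds in DMSO for 16 h. After LiveBLAzer B/G FRET substrate addition and 2 h at room temperature, beta-lactamase reporter fluorescence was read.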

[7] = biological target: Vitamin D3 receptor (Homo sapiens) (UniProt P11473); experiment: qHTS assay to identify small molecule antagonists of the vitamin D receptor (VDR) signaling pathway (AID 743223; active = well fitted inhibition curve with a large enough effect in the signal ratio in the repeat runs, not every such curve was filed as active; the % refers to the signal ratio)
Summary of the method: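 Antagonist mode uses 1alpha,25-dihydroxyvitamin D3 at 3 nM final as stimulus. VDR-bla cells receive compounds in DMSO, incubate 16 h at 37C, then a beta-lactamase FRET substrate for 2 h at room temperature before fluorescence measurement.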

[8] = qHTS assay to identify small molecule agonists of the vitamin D receptor (VDR) signaling pathway - cell viability counter screen (AID 743224; active = well fitted curve in the direction sought with a large enough effect in the repeat runs; an effect the other way counts as inactive or inconclusive; note: series mostly up to about 63 µM; nearly all actives have a fitted effect of over 50% in size)
Summary of the method: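 VDR-bla cells were preincubated 4 h at 37C/5% CO2, then exposed to compounds for 16 h. After the 2 h room-temperature bla FRET read, CellTiter-Glo was added to the same wells and luminescence read after 30 min.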

[9] = qHTS assay to identify small molecule agonists of the NFkB signaling pathway (AID 1159509; active = well fitted curve in the direction sought with a large enough effect in the signal ratio in the repeat runs, not every such curve was filed as active; the % refers to the signal ratio; note: series mostly up to about 61 µM)
Summary of the method: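 After overnight attachment, reporter cells received test compounds, DMSO or positive controls and were incubated 5 hr at 37 C. FRET substrate was then added for 1.5 hr at room temperature before dual-emission fluorescence reading.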

[10] = qHTS assay to identify small molecule agonists of the NFkB signaling pathway - cell viability counter screen (AID 1159515); note: series mostly up to about 61 µM; nearly all actives have a fitted effect of over 55% in size
Summary of the method: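 NFkB-bla ME-180 cells, 2,000/well, were plated overnight at 37 C, 5% CO2, then exposed to compounds in DMSO for 5 hr. After the bla FRET read, CellTiter-Glo was added to the same wells; luminescence was read after 30 min at room temperature.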

[11] = qHTS assay to identify small molecule agonists of the endoplasmic reticulum stress response signaling pathway (AID 1159516; active = well fitted activation curve with a large enough effect in the signal ratio in the repeat runs, not every such curve was filed as active; the % refers to the signal ratio)
Summary of the method: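 CellSensor ESRE-bla HeLa cells, carrying a beta-lactamase reporter driven by the ER stress response element, were plated overnight and exposed to compounds for 5 hr at 37 C. Reporter activity was read as FRET substrate fluorescence after 2 hr at room temperature.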

[12] = qHTS assay to identify small molecule agonists of the endoplasmic reticulum stress response signaling pathway - cell viability counter screen (AID 1159517); note: series mostly up to about 61 µM; nearly all actives have a fitted effect of over 50% in size
Summary of the method: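 Cells, HeLa ESRE-bla; density, 1,500/well; dosing, 5 hr at 37 C, 5% CO2; readout, CellTiter-Glo luminescence after 30 min RT.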

[13] = qHTS assay to identify small molecule antagonists of the retinoid-related orphan receptor gamma (ROR-gamma) signaling pathway - cell viability counter screen (AID 1159520; active = well fitted curve in the direction sought with a large enough effect in the repeat runs; an effect the other way counts as inactive or inconclusive; note: nearly all actives have a fitted effect of over 50% in size)
Summary of the method: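 Cytotoxicity was read from cellular ATP (CellTiter-Glo luminescence) after 16 hr at 37 C with 1 uM doxycycline induction. The inducer was added 2 hr after compound transfer to Tet-on ROR gamma CHO cells.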

[14] = biological target: Nuclear receptor ROR-gamma (Homo sapiens) (UniProt P51449); experiment: qHTS assay to identify small molecule antagonists of the retinoid-related orphan receptor gamma (ROR-gamma) signaling pathway (AID 1159521; active = well fitted curve in the direction sought with a large enough effect in the repeat runs; an effect the other way counts as inactive or inconclusive)
Summary of the method: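 CHO Tet-on RORγ, RORE-luc reporter. Cpd 2 h pre-incubation, then dox hyclate 1 uM final, 16 h, 37 C/5% CO2. ONE-Glo luminescence; decrease = antagonist.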

[15] = qHTS assay to identify small molecule agonists of the AP-1 signaling pathway - cell viability counter screen (AID 1159525); note: nearly all actives have a fitted effect of over 55% in size
Summary of the method: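 Luminescent ATP readout (Cell Titer Glo, 30 min RT), normalised to DMSO and tetra n-octyl ammonium bromide controls. Cells were ME-180 AP-1-bla in 0.5% dialyzed FBS Opti-MEM, with a 5 h, 37 °C compound exposure.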

[16] = qHTS assay to identify small molecule agonists of the AP-1 signaling pathway (AID 1159526)
[17] = qHTS assay to identify small molecule agonists of the peroxisome proliferator-activated receptor delta (PPARd) signaling pathway - cell viability counter screen (AID 743211; active = well fitted curve in the direction sought with a large enough effect in the repeat runs; an effect the other way counts as inactive or inconclusive; note: nearly all actives have a fitted effect of over 55% in size)
Summary of the method: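 HEK293H PPARd-bla, 3000 cells/well; 5 h preincubation 37C/5% CO2; cpd in DMSO, 17 h 37C; B/G FRET substrate 2 h RT; CellTiter-Glo 30 min RT, luminescence.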

[18] = biological target: Bile acid receptor (Homo sapiens) (UniProt Q96RI1); experiment: qHTS assay to identify small molecule agonists of the farnesoid-X-receptor (FXR) signaling pathway (AID 743220; active = well fitted activation curve with a large enough effect in the signal ratio in the repeat runs, not every such curve was filed as active; the % refers to the signal ratio)
Summary of the method: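 Beta-lactamase reporter under UAS control in GeneBLAzer FXR HEK 293T cells (5000/well) measured with LiveBLAzer FRET substrate after 2 h at room temperature. Compound exposure lasted 16 h at 37C.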

[19] = qHTS assay to identify small molecule antagonists of the vitamin D receptor (VDR) signaling pathway - cell viability counter screen (AID 743225; active = well fitted curve in the direction sought with a large enough effect in the repeat runs; an effect the other way counts as inactive or inconclusive; note: nearly all actives have a fitted effect of over 50% in size)
Summary of the method: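 Read-out: CellTiter-Glo luminescence measured 30 min after reagent addition at room temperature. Cells were VDR-bla HEK 293T exposed 16 h at 37C, 5% CO2, to compound with 3 nM final calcitriol agonist.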

Measured: Potency

Chain of Bile acid receptor (Homo sapiens) (Q96RI1 whole entry, looked up): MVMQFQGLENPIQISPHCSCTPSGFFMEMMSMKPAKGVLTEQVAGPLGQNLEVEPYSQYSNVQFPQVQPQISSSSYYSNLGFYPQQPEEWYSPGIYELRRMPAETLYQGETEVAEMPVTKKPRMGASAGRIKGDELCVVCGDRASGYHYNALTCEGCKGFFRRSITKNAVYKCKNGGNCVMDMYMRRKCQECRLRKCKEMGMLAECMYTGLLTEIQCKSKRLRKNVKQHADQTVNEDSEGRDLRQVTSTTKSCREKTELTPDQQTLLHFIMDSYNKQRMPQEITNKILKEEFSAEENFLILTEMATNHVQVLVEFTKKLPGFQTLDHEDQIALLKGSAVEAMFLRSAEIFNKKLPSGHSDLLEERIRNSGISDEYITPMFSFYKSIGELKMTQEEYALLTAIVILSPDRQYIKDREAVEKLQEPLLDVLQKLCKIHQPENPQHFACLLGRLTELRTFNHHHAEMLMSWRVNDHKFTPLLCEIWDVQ
Chain of Vitamin D3 receptor (Homo sapiens) (P11473 whole entry, looked up): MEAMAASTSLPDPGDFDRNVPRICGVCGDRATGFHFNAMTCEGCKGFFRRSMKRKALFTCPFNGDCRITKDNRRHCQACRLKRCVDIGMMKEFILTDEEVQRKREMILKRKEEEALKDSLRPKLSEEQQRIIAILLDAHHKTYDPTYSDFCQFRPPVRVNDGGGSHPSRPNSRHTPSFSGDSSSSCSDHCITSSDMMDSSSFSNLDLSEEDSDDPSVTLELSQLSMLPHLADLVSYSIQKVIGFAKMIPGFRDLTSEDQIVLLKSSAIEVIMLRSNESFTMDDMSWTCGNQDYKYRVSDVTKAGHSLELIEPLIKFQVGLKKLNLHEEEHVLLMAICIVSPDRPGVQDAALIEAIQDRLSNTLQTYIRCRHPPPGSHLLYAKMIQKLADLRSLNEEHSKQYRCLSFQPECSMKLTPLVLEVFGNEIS
Chain of Peroxisome proliferator-activated receptor delta (Homo sapiens) (Q03181 whole entry, looked up): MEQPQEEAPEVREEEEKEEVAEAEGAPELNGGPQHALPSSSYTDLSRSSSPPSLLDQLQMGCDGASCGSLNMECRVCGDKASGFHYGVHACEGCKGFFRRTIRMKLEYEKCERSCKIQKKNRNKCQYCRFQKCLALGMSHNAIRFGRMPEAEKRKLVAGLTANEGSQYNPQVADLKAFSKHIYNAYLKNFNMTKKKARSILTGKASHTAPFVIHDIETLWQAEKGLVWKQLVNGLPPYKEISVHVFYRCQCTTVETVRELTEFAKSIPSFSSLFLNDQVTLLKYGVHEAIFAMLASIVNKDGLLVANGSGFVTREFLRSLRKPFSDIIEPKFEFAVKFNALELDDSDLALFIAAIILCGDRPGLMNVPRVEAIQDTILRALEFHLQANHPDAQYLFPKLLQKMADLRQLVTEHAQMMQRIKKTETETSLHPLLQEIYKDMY

O=S(=O)(O)OOS(=O)(=O)O
not listed: [17] | [18] | [19]
inactive: all other assays above

OCC(O)CCl (centres undefined)
not listed: [17] | [18] | [19]
inactive: all other assays above

CCCCCCCCCCCCCCCCCC(=O)O
not listed: [1] | [3] | [6] | [7] | [14] | [17] | [18] | [19]
inactive: all other assays above

COP(=S)(OC)SCN1C(=O)c2ccccc2C1=O
not listed: [6] | [7] | [14]
inactive: all other assays above

CN(C)NC(=O)CCC(=O)O
not listed: [17] | [18]
inactive: all other assays above

COS(=O)(=O)OC
not listed: [17] | [18] | [19]
inactive: all other assays above

O=C(O)c1cc(Oc2ccc(C(F)(F)F)cc2Cl)ccc1[N+](=O)[O-]
not listed: [1] | [3] | [6] | [7] | [17] | [18] | [19]
inactive: all other assays above

C=CC(=O)OCC(CC)CCCC (centres undefined)
not listed: [1] | [3] | [7] | [17] | [18]
inactive: all other assays above

Cl/C=C/Cl
not listed: [17] | [18] | [19]
inactive: all other assays above

CC(C)CCCCCCOC(=O)c1ccccc1C(=O)OCCCCCCC(C)C
not listed: [14] | [19]
inactive: all other assays above

Cc1cccc(C)c1N
not listed: [6] | [7] | [17]
inactive: all other assays above

CC[N+](=O)[O-]
not listed: [17] | [18] | [19]
inactive: all other assays above

O=C(O)Cc1ccccc1
not listed: [1] | [3] | [17]
inactive: all other assays above

CNC(=O)O/N=C(\SC)C(=O)N(C)C
not listed: [17] | [18]
inactive: all other assays above

CCCCC(CC)C(=O)Cl (centres undefined)
not listed: [6] | [7] | [17]
inactive: all other assays above

O=C(O)COc1ccccc1
not listed: [14] | [18]
inactive: all other assays above
